From PubChem BioAssay AID1159580 (chemical genetic matrix, 2015)
Hit rate of the full screen: of about 5,500 compounds, about 2,000 (36%) were called active. Roughly 18% stayed inconclusive and do not appear here. No stated cut-off is given here; in the data, active means normalized growth mostly below about 0.91 (no sharp cut-off); inconclusive means no clear call, values can overlap the other calls; inactive means mostly above about 0.92. The list shows a part of the results.

Assay: chemical genetic growth profiling, strain panel (AID 1159580);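 further: tested at 20 µM; growth read once vehicle control cultures reached saturation at 30 °C; 1 = growth at the plate median or of vehicle wells; lower values mean less growth of the strain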
Details: growth OD

Measured: normalized growth

c1ccc([C@H]2CN3CCSC3=N2)cc1
inactive: S. cerevisiae deletion strains, locus YJR075W, strain HOC1, active compounds read low 1.01 | S. cerevisiae deletion strains, locus YKL009W, strain mrt4, active compounds read low 1.01 | S. cerevisiae deletion strains, locus YKL068W, active compounds read low 1.01 | S. cerevisiae deletion strains, locus YKL085W, strain MDH1 (second series), active compounds read low 0.999 | S. cerevisiae deletion strains, locus YKL085W, strain MDH1, active compounds read low 0.999 | S. cerevisiae deletion strains, locus YKL160W, strain elf1, active compounds read low 1.01 | S. cerevisiae deletion strains, locus YKL190W, strain CNB1, active compounds read low 0.998 | S. cerevisiae deletion strains, locus YKR001C, strain vps1, active compounds read low 1 | S. cerevisiae deletion strains, locus YKR026C, strain gcn3, active compounds read low 1.02 | S. cerevisiae deletion strains, locus YKR091W, strain srl3, active compounds read low 0.993 | S. cerevisiae deletion strains, locus YLL001W, strain dnm1, active compounds read low 0.99 | S. cerevisiae deletion strains, locus YLL026W, active compounds read low 1.01 | S. cerevisiae deletion strains, locus YLL041C, strain sdh2, active compounds read low 1.01 | S. cerevisiae deletion strains, locus YLR027C, strain aat2, active compounds read low 0.99 | S. cerevisiae deletion strains, locus YLR039C, strain RIC1, active compounds read low 1.02 | S. cerevisiae deletion strains, locus YLR058C, strain SHM2, active compounds read low 1.01 | S. cerevisiae deletion strains, locus YLR102C, strain apc9, active compounds read low 1 | S. cerevisiae deletion strains, locus YLR113W, strain HOG1, active compounds read low 1.08 | S. cerevisiae deletion strains, locus YLR221C, strain rsa3, active compounds read low 0.979 | S. cerevisiae deletion strains, locus YLR258W, strain gsy2, active compounds read low 1.02 | S. cerevisiae deletion strains, locus YLR262C, strain YPT6 (second series), active compounds read low 0.999 | S. cerevisiae deletion strains, locus YLR262C, strain YPT6, active compounds read low 0.992 | S. cerevisiae deletion strains, locus YLR268W, strain sec22, active compounds read low 0.993 | S. cerevisiae deletion strains, locus YLR320W, strain mms22, active compounds read low 0.988 | S. cerevisiae deletion strains, locus YLR330W, strain CHS5, active compounds read low 1.01 | S. cerevisiae deletion strains, locus YLR342W, strain FKS1 (second series), active compounds read low 1.02 | S. cerevisiae deletion strains, locus YLR342W, strain FKS1, active compounds read low 1.01 | S. cerevisiae deletion strains, locus YLR357W, strain rsc2, active compounds read low 1.03 | S. cerevisiae deletion strains, locus YLR370C, strain arc18, active compounds read low 0.999 | S. cerevisiae deletion strains, locus YLR371W, strain rom2, active compounds read low 1.01 | S. cerevisiae deletion strains, locus YLR384C, strain iki3, active compounds read low 1.01 | S. cerevisiae deletion strains, locus YLR418C, strain cdc73, active compounds read low 0.984 | S. cerevisiae deletion strains, locus YML016C, strain PPZ1, active compounds read low 1 | S. cerevisiae deletion strains, locus YML032C, strain rad52, active compounds read low 1.02 | S. cerevisiae deletion strains, locus YML120C, strain ndi1, active compounds read low 0.988 | S. cerevisiae deletion strains, locus YML124C, strain tub3, active compounds read low 1 | S. cerevisiae deletion strains, locus YMR058W, strain fet3, active compounds read low 1 | S. cerevisiae deletion strains, locus YMR078C, strain ctf18, active compounds read low 0.996 | S. cerevisiae deletion strains, locus YMR125W, strain sto1, active compounds read low 1.01 | S. cerevisiae deletion strains, locus YMR129W, active compounds read low 0.996 | S. cerevisiae deletion strains, locus YMR205C, strain PFK2, active compounds read low 1.02 | S. cerevisiae deletion strains, locus YMR223W, strain ubp8, active compounds read low 1.01 | S. cerevisiae deletion strains, locus YMR231W, strain pep5, active compounds read low 1 | S. cerevisiae deletion strains, locus YMR263W, strain SAP30, active compounds read low 1 | S. cerevisiae deletion strains, locus YMR307W, strain GAS1, active compounds read low 1.03 | S. cerevisiae deletion strains, locus YNL067W, strain RPL9B, active compounds read low 1 | S. cerevisiae deletion strains, locus YNL071W, strain lat1, active compounds read low 1.04 | S. cerevisiae deletion strains, locus YNL128W, strain TEP1, active compounds read low 1.01 | S. cerevisiae deletion strains, locus YNL153C, strain GIM3, active compounds read low 0.988 | S. cerevisiae deletion strains, locus YNL183C, strain NPR1, active compounds read low 0.983 | S. cerevisiae deletion strains, locus YNL209W, strain ssb2, active compounds read low 0.984 | S. cerevisiae deletion strains, locus YNL233W, strain BNI4, active compounds read low 1.01 | S. cerevisiae deletion strains, locus YNL248C, strain rpa49, active compounds read low 1 | S. cerevisiae deletion strains, locus YNL250W, strain rad50, active compounds read low 1.01 | S. cerevisiae deletion strains, locus YNL271C, strain bni1, active compounds read low 1.01 | S. cerevisiae deletion strains, locus YNL298W, strain CLA4, active compounds read low 1 | S. cerevisiae deletion strains, locus YNL307C, strain MCK1, active compounds read low 1.02 | S. cerevisiae deletion strains, locus YNL322C, strain KRE1 (second series), active compounds read low 0.979 | S. cerevisiae deletion strains, locus YNL322C, strain KRE1, active compounds read low 1 | S. cerevisiae deletion strains, locus YNR049C, strain mso1, active compounds read low 0.994 | S. cerevisiae deletion strains, locus YNR052C, strain pop2, active compounds read low 1.01 | S. cerevisiae deletion strains, locus YOL006C, strain TOP1, active compounds read low 1.02 | S. cerevisiae deletion strains, locus YOL012C, strain htz1 1.06 | S. cerevisiae deletion strains, locus YOL147C, strain pex11, active compounds read low 1 | S. cerevisiae deletion strains, locus YOR001W, strain rrp6, active compounds read low 0.961 | S. cerevisiae deletion strains, locus YOR061W, strain CKA2, active compounds read low 1 | S. cerevisiae deletion strains, locus YOR069W, strain VPS5, active compounds read low 0.995 | S. cerevisiae deletion strains, locus YOR070C, strain gyp1, active compounds read low 1.01 | S. cerevisiae deletion strains, locus YOR080W, strain dia2, active compounds read low 0.994 | S. cerevisiae deletion strains, locus YOR083W, strain WHI5, active compounds read low 0.995 | S. cerevisiae deletion strains, locus YOR106W, strain vam3, active compounds read low 1.02 | S. cerevisiae deletion strains, locus YOR136W, strain idh2, active compounds read low 0.997 | S. cerevisiae deletion strains, locus YOR144C, strain elg1, active compounds read low 1 | S. cerevisiae deletion strains, locus YOR184W, strain ser1, active compounds read low 1.02 | S. cerevisiae deletion strains, locus YOR231W, strain MKK1, active compounds read low 1.05 | S. cerevisiae deletion strains, locus YOR265W, strain rbl2, active compounds read low 1 | S. cerevisiae deletion strains, locus YOR270C, strain vph1, active compounds read low 1.02 | S. cerevisiae deletion strains, locus YOR290C, strain snf2, active compounds read low 1.01 | S. cerevisiae deletion strains, locus YOR316C, strain cot1, active compounds read low 1.01 | S. cerevisiae deletion strains, locus YPL051W, strain arl3, active compounds read low 1.01 | S. cerevisiae deletion strains, locus YPL055C, strain LGE1, active compounds read low 0.98 | S. cerevisiae deletion strains, locus YPL078C, strain atp4, active compounds read low 1.02 | S. cerevisiae deletion strains, locus YPL106C, strain sse1, active compounds read low 0.999 | S. cerevisiae deletion strains, locus YPL240C, strain hsp82, active compounds read low 1 | S. cerevisiae deletion strains, locus YPL241C, strain CIN2, active compounds read low 1.01 | S. cerevisiae deletion strains, locus YPL256C, strain CLN2, active compounds read low 1.04 | S. cerevisiae deletion strains, locus YPR119W, strain clb2, active compounds read low 1 | S. cerevisiae deletion strains, locus YPR141C, strain kar3, active compounds read low 0.999 | S. cerevisiae deletion strains, locus YPR163C, strain tif3, active compounds read low 1 | S. cerevisiae deletion strains, locus YPR167C, strain met16, active compounds read low 0.998 | S. cerevisiae deletion strains, strain wtn01, active compounds read low 0.997 | S. cerevisiae strains, strain wild type, active compounds read low 1
